Measurements reported in PubChem BioAssay (NCATS).
Records with an inconclusive call do not appear. Active and inactive are the calls of the source. Calls come from the whole dose curve; as a rule, active = well fitted curve in the direction sought with a large enough effect; inconclusive = small, poorly fitted or top-dose-only effect, or another doubt; inactive = no such curve, though single readings can be large; an effect the other way counts as inactive or inconclusive.

Assays:
UISO = assay: qHTS assay to identify novel small-molecules to repurpose for Merkel cell carcinoma treatment (AID 1296009); conditions: MCC and control cell lines, CellTiter-Glo viability, 72 h; series mostly up to 46 µM; note: nearly all actives have a fitted effect of over 60% in size
Procedure, shortened: (§1)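 Dose-response viability screen; 72 hr exposure at 37 degree celsius; CellTiter-Glo added, 10 min room temperature, luminescence read; RLUs scaled between no-cell and DMSO wells.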

WaGa = assay: as above; conditions: MCC and control cell lines, CellTiter-Glo viability, 72 h; series mostly up to 46 µM
Procedure, shortened: as §1

C33A = assay: Primary qHTS to identify gynecologic anti-cancer compounds using libraries of approved drugs and bioactive compounds (AID 1345084); conditions: Gynecologic cancer cell panel viability, ATPlite luminescence, 48 h; series mostly up to 57.5 µM; note: nearly all actives have a fitted effect of over 55% in size; note: potency is the fitted concentration of half-maximal effect
Procedure, shortened: (§2)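 ATP-based viability (ATPlite), 1,000 cells/well, 16 h pre-incubation, 48 h compound at 37 C, 5% CO2, 15 min RT before read.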

CAOV3 = assay: as above; conditions: Gynecologic cancer cell panel viability, ATPlite luminescence, 48 h; series mostly up to 57.5 µM
Procedure, shortened: as §2

CASKI = assay: as above; conditions: Gynecologic cancer cell panel viability, ATPlite luminescence, 48 h; series mostly up to 57.5 µM
Procedure, shortened: as §2

Es-2 = assay: as above; conditions: Gynecologic cancer cell panel viability, ATPlite luminescence, 48 h; series mostly up to 57.5 µM
Procedure, shortened: as §2

HeLa = assay: as above; conditions: Gynecologic cancer cell panel viability, ATPlite luminescence, 48 h; series mostly up to 57.5 µM
Procedure, shortened: as §2

Hek293T = assay: as above; conditions: Gynecologic cancer cell panel viability, ATPlite luminescence, 48 h, control line for the selectivity index; series mostly up to 57.5 µM
Procedure, shortened: as §2

JEG-3 = assay: as above; conditions: Gynecologic cancer cell panel viability, ATPlite luminescence, 48 h; series mostly up to 57.5 µM
Procedure, shortened: as §2

OV90 = assay: as above; conditions: Gynecologic cancer cell panel viability, ATPlite luminescence, 48 h; series mostly up to 57.5 µM
Procedure, shortened: as §2
% is set by controls: 0 for no effect and ±100 for the full control effect.

OCc1ccccc1O
inactive: Potency (UISO) | Potency (WaGa) | Potency (C33A) | Potency (CAOV3) | Potency (CASKI) | Potency (Es-2) | Potency (HeLa) | Potency (Hek293T) | Potency (JEG-3) | Potency (OV90)

NCCCC[C@H](N[C@@H](CCc1ccccc1)C(=O)O)C(=O)N1CCC[C@H]1C(=O)O
inactive: Potency (UISO) | Potency (WaGa) | Potency (C33A) | Potency (CAOV3) | Potency (CASKI) | Potency (Es-2) | Potency (HeLa) | Potency (Hek293T) | Potency (JEG-3) | Potency (OV90)

CC1(C)OC[C@@H](COC(=O)CCc2ccc(OC[C@@H](O)CNCCNC(=O)N3CCOCC3)cc2)O1
inactive: Potency (UISO) | Potency (WaGa) | Potency (C33A) | Potency (CAOV3) | Potency (CASKI) | Potency (Es-2) | Potency (HeLa) | Potency (Hek293T) | Potency (JEG-3) | Potency (OV90)

CN(C)CCOc1ccccc1Cc1ccccc1
inactive: Potency (UISO) | Potency (WaGa) | Potency (C33A) | Potency (CAOV3) | Potency (CASKI) | Potency (Es-2) | Potency (HeLa) | Potency (Hek293T) | Potency (JEG-3) | Potency (OV90)

O=C1c2ccccc2C(=O)C1c1ccccc1
inactive: Potency (UISO) | Potency (WaGa) | Potency (C33A) | Potency (CAOV3) | Potency (CASKI) | Potency (Es-2) | Potency (HeLa) | Potency (Hek293T) | Potency (JEG-3) | Potency (OV90)

CCCCCCCCCCCCCCCCCC(=O)OCC(O)CO (stereo unspecified)
inactive: Potency (UISO) | Potency (WaGa) | Potency (C33A) | Potency (CAOV3) | Potency (CASKI) | Potency (Es-2) | Potency (HeLa) | Potency (Hek293T) | Potency (JEG-3) | Potency (OV90)

CC[C@@H](CO)NCCN[C@@H](CC)CO
inactive: Potency (UISO) | Potency (WaGa) | Potency (C33A) | Potency (CAOV3) | Potency (CASKI) | Potency (Es-2) | Potency (HeLa) | Potency (Hek293T) | Potency (JEG-3) | Potency (OV90)

CCCCOc1ccc(OCCCN2CCOCC2)cc1
inactive: Potency (UISO) | Potency (WaGa) | Potency (C33A) | Potency (CAOV3) | Potency (CASKI) | Potency (Es-2) | Potency (HeLa) | Potency (Hek293T) | Potency (JEG-3) | Potency (OV90)

Nc1ccc(C(=O)O)cc1
inactive: Potency (UISO) | Potency (WaGa) | Potency (C33A) | Potency (CAOV3) | Potency (CASKI) | Potency (Es-2) | Potency (HeLa) | Potency (Hek293T) | Potency (JEG-3) | Potency (OV90)

CCCC(=O)O[C@]1(C(=O)CO)CC[C@H]2[C@@H]3CCC4=CC(=O)CC[C@]4(C)[C@H]3[C@@H](O)C[C@@]21C
active: Potency (CAOV3) 3.55 µM
inactive: Potency (UISO) | Potency (WaGa) | Potency (C33A) | Potency (CASKI) | Potency (Es-2) | Potency (HeLa) | Potency (Hek293T) | Potency (JEG-3) | Potency (OV90)

O=c1[nH]c(=O)n([C@H]2CCCO2)cc1F
inactive: Potency (UISO) | Potency (WaGa) | Potency (C33A) | Potency (CAOV3) | Potency (CASKI) | Potency (Es-2) | Potency (HeLa) | Potency (Hek293T) | Potency (JEG-3) | Potency (OV90)

C[C@H]1[C@H](NC(=O)/C(=N/OC(C)(C)C(=O)O)c2csc(N)n2)C(=O)N1S(=O)(=O)O (stereo in doubt)
inactive: Potency (UISO) | Potency (WaGa) | Potency (C33A) | Potency (CAOV3) | Potency (CASKI) | Potency (Es-2) | Potency (HeLa) | Potency (Hek293T) | Potency (JEG-3) | Potency (OV90)

Cc1ccnc(NS(=O)(=O)c2ccc(N)cc2)n1
inactive: Potency (UISO) | Potency (WaGa) | Potency (C33A) | Potency (CAOV3) | Potency (CASKI) | Potency (Es-2) | Potency (HeLa) | Potency (Hek293T) | Potency (JEG-3) | Potency (OV90)

CCCCS(=O)(=O)N[C@@H](Cc1ccc(OCCCCC2CCNCC2)cc1)C(=O)O
inactive: Potency (UISO) | Potency (WaGa) | Potency (C33A) | Potency (CAOV3) | Potency (CASKI) | Potency (Es-2) | Potency (HeLa) | Potency (Hek293T) | Potency (JEG-3) | Potency (OV90)

CC[N+](CC)(CCNC(=O)C(=O)NCC[N+](CC)(CC)Cc1ccccc1Cl)Cc1ccccc1Cl
inactive: Potency (UISO) | Potency (WaGa) | Potency (C33A) | Potency (CAOV3) | Potency (CASKI) | Potency (Es-2) | Potency (HeLa) | Potency (Hek293T) | Potency (JEG-3) | Potency (OV90)

CCn1cc(C(=O)O)c(=O)c2cnc(N3CCCC3)nc21
inactive: activity change, negative = cytotoxicity (UISO) 12.1% [at 9.22 µM] | activity change, negative = cytotoxicity (WaGa) 0.34% [at 9.22 µM] | activity change, negative = cytotoxicity (C33A) -2.2% [at 11.6 µM] | activity change, negative = cytotoxicity (CAOV3) -1.93% [at 11.6 µM] | activity change, negative = cytotoxicity (CASKI) 15.2% [at 11.6 µM] | activity change, negative = cytotoxicity (Es-2) 0.873% [at 11.6 µM] | activity change, negative = cytotoxicity (HeLa) -17.6% [at 11.6 µM] | activity change, negative = cytotoxicity (Hek293T) 1.62% [at 11.6 µM] | activity change, negative = cytotoxicity (JEG-3) -0.757% [at 11.6 µM] | activity change, negative = cytotoxicity (OV90) -1.88% [at 11.6 µM]

CN1CCN(C(c2ccccc2)c2ccccc2)CC1
inactive: Potency (UISO) | Potency (WaGa) | Potency (C33A) | Potency (CASKI) | Potency (Es-2) | Potency (HeLa) | Potency (Hek293T) | Potency (JEG-3) | Potency (OV90)

Cc1c(C(C)C)c(=O)n(-c2ccccc2)n1C
inactive: Potency (UISO) | Potency (WaGa) | Potency (C33A) | Potency (CAOV3) | Potency (CASKI) | Potency (HeLa) | Potency (Hek293T) | Potency (JEG-3) | Potency (OV90)

COc1ccc(OC)c(C(O)CNC(=O)CN)c1 (stereo unspecified)
inactive: Potency (UISO) | Potency (WaGa) | Potency (C33A) | Potency (CAOV3) | Potency (CASKI) | Potency (Es-2) | Potency (HeLa) | Potency (JEG-3) | Potency (OV90)

CC(=O)OCC(=O)NCCCOc1cccc(CN2CCCCC2)c1
inactive: Potency (UISO) | Potency (WaGa) | Potency (C33A) | Potency (CASKI) | Potency (Es-2) | Potency (HeLa) | Potency (Hek293T) | Potency (JEG-3) | Potency (OV90)
